Compound activity as filed in PubChem BioAssay.
Sampled rows, rich in hits. Any-hit rate of the full collection: about 2.5%.
U2OS ROS induce: cancer cell ROS induction | U2OS ROS induction, H2DCF-DA fluorescence | ROS induction (% of piperlongumine), % at 10 µM | 2% of 46,000 active | AID 624156; in the data active = ROS induction above about 79%, passing the limit was not always enough;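 note: 0% = DMSO vehicle median and 100% = reference compound median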
YB-1 expression: YB-1 expression inhibition; delta delta Cp (YB-1 minus CDIP) (test concentration not listed); U2OS, qRT-PCR YB-1 vs CDIP delta delta Cp, 16 h; active compounds read high; zero = DMSO, each unit about twofold; AID 434959; 0.37% of 30,000 active;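 active = delta delta Cp rounded down to an integer at or above 3, about 3 SD of DMSO wells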;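 note: higher means less YB-1 transcript or more CDIP transcript relative to DMSO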
BJeLR viability: lowers viability of BJeLR cells; BJeLR fibroblasts viability, CellTiterGlo ATP luminescence, 48 h; HRASV12, hTERT and SV40 LT/ST transformed; viability loss activity score, % (no concentration beside the values); 0.64% of 30,000 active; in the data active = viability loss activity score above about 50%;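 note: higher score means fewer live cells and less ATP luminescence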
MITF inh: inhibitors of MITF. TRPM1 promoter luciferase, luminescence, 24 h. inhibition, % (concentration not given with the values). 0.28% of 37,000 active. AID 2240; in the data active = inhibition above about 85%;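 note: human melanocyte line stably carrying TRPM1 promoter luciferase reporter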
* hit, by the source's call; / = no result given.

SMILES	U2OS ROS induce	YB-1 expression	BJeLR viability	MITF inh
C[C@@H]1O[C@@H](O[C@H]2C[C@@H](O)[C@]3(CO)C4C(CC[C@]3(O)C2)[C@@]2(O)CC[C@H](C3=CC(=O)OC3)[C@@]2(C)C[C@H]4O)[C@H](O)[C@H](O)[C@H]1O (some centres undefined)	-2	-0.021	119*	7
Cc1cc(OCc2c(F)cccc2Cl)c2c3c(c(=O)oc2c1)CCCC3	-3	/	-1	/
CC1C/C=C/C2C3OC3(C)C(C)C3C(Cc4ccccc4)NC(=O)C23OC(=O)O/C=C/C(C)(O)C1=O (centres undefined)	-5	0.082	3	41
O=[N+]([O-])c1ccc(O)c([N+](=O)[O-])c1	-14	0.27	14	105*
CC(=O)NC1C(OC2OC(CC(O)C3OC(n4ccc(=O)[nH]c4=O)C(O)C3O)C(O)C(O)C2NC(=O)/C=C/CCCCCCCCCC(C)C)OC(CO)C(O)C1O (centres undefined)	-13	-0.4	10	60
C[C@@H]1CCC/C=C/[C@H]2C[C@@H](O)C[C@@H]2[C@@H](O)/C=C\C(=O)O1	-10	0.2	39	87*
CC(C)C[C@H]1C(=O)N2CCC[C@H]2[C@]2(O)O[C@](NC(=O)[C@@H]3C=C4c5cccc6[nH]cc(c56)C[C@H]4N(C)C3)(C(C)C)C(=O)N12	120*	0.36	-8	-1
COc1cc2c(cc1O)CCNC2C (centres undefined)	16	-0.1	-4	-14
Cc1ccnc(NC(c2ccccc2[N+](=O)[O-])c2ccc3ccc(C)nc3c2O)c1 (centres undefined)	-8	/	/	57
CC(N)Cc1c[nH]c2ccc(OCc3cccs3)cc12 (centres undefined)	99*	-1.3	-2	-1
COc1ccc2c(c1OC)CN1CCc3cc4c(cc3C1C2)OCO4 (centres undefined)	-10	-0.29	3	3
Cc1cc(Br)c(NC(=O)C2C(C)(C)C2(C)C)c(Br)c1	1	-0.34	-2	11
C[C@@H](CO)NC(=O)C1C=C2c3cccc4[nH]cc(c34)C[C@H]2N(C)C1 (some centres undefined)	-9	-0.27	3	-21
Fc1ccc(Sc2c(F)c(F)nc(N3CCNCC3)c2F)cc1	-11	/	0	/
C[C@@H]1C(=O)O[C@H]2[C@H]1CC[C@@]1(C)C=CC(=O)[C@@]3(C)O[C@@]213	-4	4*	7	-2
CCC(C)[C@H]1C(=O)O[C@H](C(C)C)C(=O)N(C)[C@@H](C(C)CC)C(=O)O[C@H](C(C)C)C(=O)N(C)[C@@H](C(C)CC)C(=O)O[C@H](C(C)C)C(=O)N1C (some centres undefined)	-26	-0.1	91*	96*
CCOC(=O)C1(c2ccccc2)CCN(C(=O)c2c(C)oc3ccc(OC)cc23)CC1	80*	/	2	/
Oc1ccc2c3c1OC1[C@@H](O)CC[C@@]4(O)[C@@H](C2)N(CC2CCC2)CC[C@]314 (some centres undefined)	-11	-0.056	16	0
CC[C@H]1CN2CCc3cc(OC)c(OC)cc3[C@@H]2C[C@@H]1C[C@H]1NCCc2cc(O)c(OC)cc21	9	1.2	94*	88*
C/C=C(\C)[C@H](O)[C@H](C)/C=C(C)/C=C/C/C(C)=C/Cc1[nH]c(OC)c(OC)c(=O)c1C	17	-0.53	26	96*
C=CC/C=C\C/C=C\CCCCCCCc1cc(O)cc(O)c1	-2	-0.34	/	6
CCOc1ccccc1C1NC(=S)NC(c2ccccc2OCC)C12C(=O)NC(=O)NC2=O (centres undefined)	/	/	0	/
C/C=C(/C)C(=O)O[C@H]1C(C)=C2[C@H]([C@@H]1OC(=O)CCCCCCC)[C@@](C)(OC(C)=O)C[C@H](OC(=O)CCC)[C@@]1(O)[C@H]2OC(=O)[C@@]1(C)O	13	-0.57	33	105*
COc1cc([C@@H]2c3cc4c(cc3[C@H](OC(C)=O)[C@H]3COC(=O)[C@@H]23)OCO4)cc(OC)c1OC	-11	0.62	33	37
CC(C)n1[nH]c(=O)c2c1NC(=O)CSC2c1ccc(Br)cc1 (centres undefined)	13	/	-10	/
SMILES	U2OS ROS induce	YB-1 expression	BJeLR viability	MITF inh
COc1ccc2c(c1OC)C(=O)O[C@H]2[C@H]1c2cc3c(cc2CCN1C)OCO3	7	6.4*	-6	-3
CCNCC(O)c1cccc(OC(=O)c2ccccc2C)c1 (centres undefined)	-17	/	-7	/
CC(C)[C@]12O[C@H]1[C@@H]1O[C@]13[C@]1(O[C@H]1C[C@H]1C4=C(CC[C@@]13C)C(=O)OC4)[C@@H]2O	2	-1.9	90*	74
COc1cc(C2c3cc4c(cc3CC3COC(=O)C32)OCO4)cc(OC)c1OC (centres undefined)	14	-0.8	64*	48
COc1cc([C@@H]2c3cc4c(cc3[C@@H](O)C3COC(=O)C32)OCO4)cc(OC)c1O (some centres undefined)	42	0.016	50*	44
CC1OC(O[C@H]2C[C@@H](O)[C@]3(CO)[C@H]4[C@H](O)C[C@]5(C)[C@@H](C6=CC(=O)OC6)CC[C@]5(O)[C@@H]4CC[C@]3(O)C2)C(O)C(O)C1O (some centres undefined)	2	0.48	100*	6
O=C(c1noc2c1COc1ccccc1-2)N1CCC2(CC1)OCCO2	-6	/	42	/
C[C@H]1O[C@@H](O[C@H]2C[C@@H](O)[C@]3(CO)C4C(CC[C@]3(O)C2)[C@@]2(O)CC[C@H](C3=CC(=O)OC3)[C@@]2(C)C[C@H]4O)[C@@H](O)[C@@H](O)[C@H]1O (some centres undefined)	7	-0.13	117*	31
C[C@H]1CN([C@@H](C)CO)C(=O)CCCn2cc(nn2)CO[C@@H]1CN(C)C(=O)Oc1ccc2ccccc2c1	134*	-0.25	/	/
CCOC(=O)c1cc(C(C)(C)C)nc(OC(=O)N(C)C)c1C#N	14	0.11	0	0
C[C@H]1CC[C@@H]2[C@@H](C)[C@H]3[C@H](C[C@H]4[C@@H]5CC=C6CC(O[C@@H]7O[C@H](CO)[C@@H](O)[C@H](O[C@@H]8O[C@H](CO)[C@@H](O)[C@H](O)[C@H]8O)[C@@H]7O[C@@H]7O[C@@H](C)[C@H](O)[C@@H](O)[C@H]7O)CC[C@]6(C)[C@H]5CC[C@]34C)N2C1 (some centres undefined)	-26	-0.8	81*	52
COc1ccc2c(c[n+](C)c3c4cc5c(cc4ccc23)OCO5)c1OC	43	0.029	79*	72
CO/C1=C/C(C)=C/[C@@H](C)[C@@H](O)[C@@H](C)C/C(C)=C/C=C\[C@H](OC)[C@@H]([C@@H](C)[C@@H](O)[C@H](C)[C@@]2(O)C[C@@H](O)[C@H](C)[C@@H](C(C)C)O2)OC1=O	0	0.01	52*	-61
c1ccc2c(CNCCc3c[nH]c4ccccc34)cccc2c1	9	-0.29	9	-6
